Test results taken from PubChem BioAssay (NCATS).
Inconclusive results are not listed. Active and inactive are the calls of the source. Calls come from the whole dose curve.

Target: Cytochrome P450 1A2 (Homo sapiens) (UniProt P05177)
Assay: p450-cyp1a2 (AID 410)
Settings: recombinant CYP1A2, luciferin-ME demethylation, luminescence; series mostly up to 57 µM
How it was run: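 Luminescent demethylation readout: Luciferin-ME (100uM, equal to Km) turned over by 20nM CYP1A2 for 60 min at room temperature after NADPH regeneration addition, following 10 min compound preincubation. Normalization used 57 uM furafylline as full inhibition.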
Potency is the fitted concentration of half-maximal effect.

Sequence of Cytochrome P450 1A2 (Homo sapiens) (P05177 whole entry, looked up): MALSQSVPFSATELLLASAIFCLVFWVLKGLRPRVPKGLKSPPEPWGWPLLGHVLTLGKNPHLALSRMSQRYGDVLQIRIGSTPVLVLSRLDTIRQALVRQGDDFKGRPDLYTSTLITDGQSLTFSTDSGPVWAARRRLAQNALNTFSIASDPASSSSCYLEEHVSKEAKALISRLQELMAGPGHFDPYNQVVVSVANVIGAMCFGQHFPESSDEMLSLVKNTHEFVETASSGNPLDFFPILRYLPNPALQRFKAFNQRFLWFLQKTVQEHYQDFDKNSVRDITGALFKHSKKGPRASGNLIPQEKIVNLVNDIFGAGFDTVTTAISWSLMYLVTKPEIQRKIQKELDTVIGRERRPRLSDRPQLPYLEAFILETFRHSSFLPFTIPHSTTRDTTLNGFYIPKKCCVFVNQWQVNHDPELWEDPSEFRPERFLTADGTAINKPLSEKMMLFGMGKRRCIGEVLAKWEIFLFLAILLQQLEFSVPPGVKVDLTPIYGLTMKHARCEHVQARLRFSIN

Potency, active:
Cc1noc(C)c1-c1nccc(N2CCOCC2)n1 0.631 µM
c1csc(CNc2ccnc(-c3ccoc3)n2)c1 1 µM
Cc1ccccc1-c1nccc(NCCN2CCOCC2)n1 5.01 µM
Cc1cccc(CNc2cc(-c3c(C)noc3C)ncn2)c1 1 µM
CCNc1ncc2nc(-c3ccccc3)c(=O)n(Cc3cccs3)c2n1 0.316 µM
COCCNc1nc(-c2ccccc2Cl)nc2ccccc12 0.126 µM
COc1cccc(-c2cncnc2N(C)Cc2ccco2)c1 10 µM
CN(C)C(=O)c1ccc(-c2cncnc2NCCc2cnc[nH]2)cc1 12.6 µM
Cc1cnc(CNc2ccnc(-c3ccccc3C(F)(F)F)n2)cn1 15.8 µM
FC(F)(F)c1ccccc1-c1nccc(NCc2cccs2)n1 1.26 µM
c1cncc(-c2cncnc2NC2CCNCC2)c1 12.6 µM
c1ccc(Nc2cc(-c3ccoc3)ncn2)cc1 15.8 µM
Cn1c(=O)c(-c2ccccc2)nc2cncnc21 0.631 µM
CN(C)Cc1ccccc1-c1nc(N(C)C)c2ccccc2n1 1.26 µM
CN(C)c1ncc2nc(-c3ccc(F)cc3)c(=O)n(C)c2n1 1.58 µM
O=c1cnc2cnc(Oc3cccc(Cl)c3)nc2n1C[C@H]1CCCO1 5.01 µM
CCNc1ncc2nc(-c3ccc(F)cc3)c(=O)n(CCOC)c2n1 2 µM
CCNc1ncc2nc(C)c(=O)n(CCC#N)c2n1 12.6 µM
